HTT-AS act: activates huntingtin-antisense promoter activity; HEK293 HTT-AS promoter firefly luciferase reporter, 24 h; response scale: percent change from vehicle, -100% = no light; Potency, µM (doses to about 57.5 µM), hits mostly activators; hit rate 0.24% among 48,000; AID 1508624; note: nearly all actives have a fitted effect of over 55% in size
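HEK293 luciferase promoter-reporter cells (2,500/well) plated 24 h, then compounds added at up to 57.5 uM final for 24 h at 37 °C. Firefly luminescence by Dual-Glo, normalized to vehicle (0%) and zero RLU (-100%).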
HTT prom inh: inhibits huntingtin promoter activity; HEK293 HTT promoter firefly luciferase reporter, 24 h; Potency, µM (series often up to 57.5 µM), hits mostly inhibitors; hit rate 0.93% among 48,000; note: nearly all actives have a fitted effect of over 50% in size
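Quantitative HTS used concentration series of up to 57.5 uM final on HEK293 luciferase reporter cells, 24 h at 37 degrees C. Readout was Dual-Glo firefly luminescence.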
GALK inhibitor: inhibits human galactokinase. P51570. recombinant GALK, Kinase-Glo ATP luminescence, 1 h. Potency, µM (doses to about 57.5 µM), usual class: inhibitors. 44,000 tested, under 10 active. AID 1347072
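Compounds were pinned into ATP buffer, then GALK-galactose mix was added (final 5 nM enzyme, 35 uM ATP, 100 uM galactose, pH 8.0). After 1 h at room temperature, Kinase-Glo Plus was added and luminescence read.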
SKOV3 invasion: ovarian cancer metastasis inhibition, 3D TME model; hit rate 0.1% among 46,000; AID 1963576; Potency, µM (top dose mostly 45.8 µM), usual class: inhibitors; SKOV3ip1-GFP adhesion/invasion on 3D omental model, fluorescence; note: nearly all actives have a fitted effect of over 65% in size
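A 3D layer of primary human omental fibroblasts, mesothelial cells, fibronectin and collagen I, grown 48 hr, received SKOV3ip1-GFP cells in serum-free medium plus compounds at 0.36-46 umol/L. After 2 hr RT and 16 hr 37 C, fixed adherent GFP cells were counted; normalized to DMSO and tomatine.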
NTMT1 inhibitor: blocks human N-terminal methyltransferase 1 activity; hit rate 2.5% among 59,000; AID 1645870; NTMT1 MTase-Glo SAH luminescence, purified enzyme; Potency, µM (series often up to 114 µM), hits mostly inhibitors; Q9BV86; note: nearly all actives have a fitted effect of over 65% in size
Target sequence (Q9BV86 whole entry, looked up): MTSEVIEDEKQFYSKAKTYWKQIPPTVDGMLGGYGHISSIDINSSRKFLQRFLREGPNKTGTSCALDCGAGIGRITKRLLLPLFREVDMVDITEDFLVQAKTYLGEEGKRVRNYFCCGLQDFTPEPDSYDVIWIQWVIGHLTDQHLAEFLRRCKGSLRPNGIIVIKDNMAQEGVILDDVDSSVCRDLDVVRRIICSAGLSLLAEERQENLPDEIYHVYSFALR
TSG101-PTAP inh: inhibitors of HIV-1 PTAP binding to human TSG101, validation; Potency, µM (doses to about 115 µM), most hits filed as inhibitors; Fluorescence polarization, FITC-PTAP peptide/Tsg101, 20 min; 44,000 tested, under 10 active
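The Tsg101 binding domain, at 10 uM final, is mixed with compound and a FITC peptide bearing the PTAP motif (50 nM final). After 20 min at r.t., polarization is measured; actives defined by CRC class, efficacy cut-off 60% inhibition.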
DYRK1A inh-1: blocks recombinant human DYRK1A kinase activity | shares compounds with NTMT1 inhibitor | recombinant DYRK1A, Kinase-Glo ATP depletion luminescence | Potency, µM (series often up to 76.9 µM), hits mostly inhibitors | hit rate 80% among 100 | AID 2705
CLK4 inh-1: CLK4 kinase inhibition, SAR round 2; shares compounds with NTMT1 inhibitor; recombinant Clk4, Kinase-Glo ATP luminescence, 4.5 h; Potency, µM (titrated, usually from 76.9 µM), usual class: inhibitors; hit rate 90% among 90
Target sequence (Q9HAZ1 whole entry, looked up): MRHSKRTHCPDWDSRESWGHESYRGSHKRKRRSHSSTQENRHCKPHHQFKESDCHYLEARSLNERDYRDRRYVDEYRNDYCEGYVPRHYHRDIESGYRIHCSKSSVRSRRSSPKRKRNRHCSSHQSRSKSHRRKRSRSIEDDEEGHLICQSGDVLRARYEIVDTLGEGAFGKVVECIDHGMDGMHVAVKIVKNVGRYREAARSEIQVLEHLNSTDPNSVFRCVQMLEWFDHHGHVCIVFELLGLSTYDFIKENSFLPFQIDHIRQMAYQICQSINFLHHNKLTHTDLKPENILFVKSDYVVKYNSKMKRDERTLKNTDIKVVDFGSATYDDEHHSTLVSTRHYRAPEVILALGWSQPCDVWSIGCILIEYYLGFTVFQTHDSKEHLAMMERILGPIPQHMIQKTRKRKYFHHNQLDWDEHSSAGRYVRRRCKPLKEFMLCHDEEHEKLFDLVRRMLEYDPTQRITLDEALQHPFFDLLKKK
CLK4 inh-2: blocks human CLK4 kinase in radiometric assay; AID 504421; Potency, µM, usual class: inhibitors; hit rate 100% among 65; shares compounds with NTMT1 inhibitor; Reaction Biology kinase assay, 10 uM ATP; calls by dose curve
DYRK1A inh-2: blocks human DYRK1A kinase in radiometric assay; shares compounds with NTMT1 inhibitor; Reaction Biology kinase assay, 10 uM ATP; Potency, µM, usual class: inhibitors; hit rate 90% among 65; AID 504424;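 active = compounds that showed inhibition of Dyrk1a and received a fitted potency; inactive = compounds that showed no inhibition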
CLK2 RBC: CLK2 kinase inhibition | shares compounds with NTMT1 inhibitor | Potency, µM, usual class: inhibitors | Reaction Biology kinase assay, 10 uM ATP | AID 504427 | hit rate 90% among 65;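 active = compound that inhibits Clk2 kinase in the dose series, with an IC50 potency reported; inactive = no inhibition seen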
CLK3 RBC: inhibitors of human CLK3 kinase. shares compounds with NTMT1 inhibitor. recombinant CLK3 kinase assay, 10 uM ATP. Potency, µM, usual class: inhibitors. hit rate 40% among 65. AID 504428;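 active = compounds that inhibited Clk3 enough in the ten-dose series to give a half-maximal potency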
DYRK1B RBC: blocks human DYRK1B kinase activity | shares compounds with NTMT1 inhibitor | Recombinant Dyrk1b kinase assay, 10 uM ATP | Potency, µM, hits mostly inhibitors | AID 504429 | hit rate 80% among 65;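 active = compounds whose dose response shows an inhibitor phenotype against the kinase Dyrk1b; inactive = compounds showing no inhibitor phenotype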
CLK1 inh: inhibitors of human CLK1 kinase; hit rate 90% among 65; AID 504430; shares compounds with NTMT1 inhibitor; recombinant Clk1 kinase assay, 10 uM ATP; Potency, µM, actives largely listed as inhibitors;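 active = compounds that block the splicing kinase Clk1 enough to give a fitted half-inhibition concentration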
Sfp qHTS opt: inhibitors of Bacillus subtilis Sfp PPTase, optimization followup; AID 540350; purified Sfp PPTase enzyme activity, qHTS; shares compounds with NTMT1 inhibitor; Potency, µM (highest dose often 114 µM), usual class: inhibitors; hit rate 78% among 230
Bsub HM489 growth: reduces growth of B. subtilis HM489 strain. shares compounds with NTMT1 inhibitor. Potency, µM (titrated, usually from 114 µM), hits mostly inhibitors. B. subtilis HM489 (acpS-) growth, BacTiter-Glo, 5 h. hit rate 50% among 220
Sfp PPTase gel: Sfp PPTase inhibition, gel-based detection. shares compounds with NTMT1 inhibitor. purified Sfp PPTase, gel-based product detection. Potency, µM (highest dose often 250 µM), usual class: inhibitors. hit rate 54% among 220
Sfp inh SAR2: inhibitors of Bacillus subtilis Sfp PPTase, SAR round 2 | hit rate 87% among 230 | purified Sfp enzyme, PPTase activity, qHTS | AID 602370 | shares compounds with NTMT1 inhibitor | Potency, µM (titrated, usually from 57.1 µM), actives largely listed as inhibitors
HSD17B4 inh: counter-screen for HPGD inhibitors: human HSD17B4 inhibition | shares compounds with NTMT1 inhibitor | purified HSD17B4, estradiol/NAD+, NADH fluorescence | Potency, µM (series often up to 57.1 µM), usual class: inhibitors | hit rate 10% among 230
ALDH1A1 counter: ALDH1A1 (human) inhibition, HPGD counter-screen; Potency, µM (series often up to 57.1 µM), usual class: inhibitors; recombinant ALDH1A1, NADH fluorescence, propionaldehyde/NAD+; hit rate 93% among 230; shares compounds with NTMT1 inhibitor; AID 743195
Numbers stand for hits; [ ] = remark or other dose. Shown are actives, neighbours in structure and some others; about 2.5% of the full set was active somewhere. Unless noted, calls come from the whole dose curve; as a rule, active = well fitted curve in the direction sought with a large enough effect; inconclusive = small, poorly fitted or top-dose-only effect, or another doubt; inactive = no such curve, though single readings can be large; an effect the other way counts as inactive or inconclusive.

How did CC(C)(C)OC(=O)N1CCN(c2ccc(NCc3ccc4c(c3)OCO4)cc2)CC1 do in these assays?
NTMT1 inhibitor: inactive

How did CCS(=O)(=O)Nc1ccc(Oc2ccc(F)cc2F)c(-c2cn(C)c(=O)c3[nH]ccc23)c1 do in these assays?
NTMT1 inhibitor: inactive

Results for OCc1ccc(-c2ccc3ncnc(N4CCOCC4)c3c2)o1 ?
NTMT1 inhibitor: inactive; CLK4 inh-1: 0.52µM; CLK4 inh-2: 1.1; DYRK1A inh-2: 15µM; CLK2 RBC: 14µM; CLK3 RBC: inactive; DYRK1B RBC: 15µM; CLK1 inh: 5.3µM

How did O=S(=O)(Nc1nccs1)c1ccc(Nc2nc(-c3ccccc3)cs2)cc1 do in these assays?
NTMT1 inhibitor: inactive

Results for CN(CC1CCCO1)c1ncnc2ccc(-c3ccc4c(c3)OCO4)cc12 (configuration not stated) ?
NTMT1 inhibitor: inactive; CLK4 inh-1: 0.0582µM

How did CC(=O)Nc1ccc(CNc2ncnc3ccc(-c4c(C)noc4C)cc23)cc1 do in these assays?
NTMT1 inhibitor: inactive

Results for CN(Cc1ncc[nH]1)c1ncnc2ccc(-c3ccc4c(c3)OCO4)cc12 ?
NTMT1 inhibitor: inconclusive; DYRK1A inh-1: 0.733µM

What do the screens show for `COc1cc(/C=C2\CCCN([C@@H](C)c3ccc(F)cc3)C2=O)ccc1-n1cnc(C)c1`?
NTMT1 inhibitor: inactive

What do the screens show for `Cc1cc(C)nc(NC(=S)N2CCN(c3ccc4c(c3)OCO4)CC2)c1`?
NTMT1 inhibitor: 28µM; Sfp qHTS opt: 9.4µM; Bsub HM489 growth: inactive; Sfp PPTase gel: 0.63µM; Sfp inh SAR2: 14µM; HSD17B4 inh: inconclusive; ALDH1A1 counter: 4.3µM

What do the screens show for `O=C(COc1ccccc1)Nc1sc2c(c1C(=O)Nc1ccccc1Cl)CCCCC2`?
HTT-AS act: inactive; HTT prom inh: inactive[11.5 µM]; GALK inhibitor: inactive; SKOV3 invasion: inactive; NTMT1 inhibitor: inactive; TSG101-PTAP inh: inactive

How did COCC(=O)NCC=Cc1ccc2ncnc(Nc3ccc(Oc4ccc(C)nc4)c(C)c3)c2c1 do in these assays?
HTT-AS act: inactive; HTT prom inh: inconclusive; SKOV3 invasion: inactive; NTMT1 inhibitor: inconclusive

What do the screens show for `CN1CCN(c2ccc3nc(-c4cc(C(C)(C)C)c(OCCCC(=O)NCCCN=[N+]=[N-])c(C(C)(C)C)c4)[nH]c3c2)CC1`?
NTMT1 inhibitor: inactive

Results for Cc1nc2sccn2c(=O)c1S(=O)(=O)Nc1ccc(N2CCOCC2)c(Cl)c1 ?
HTT-AS act: inactive; HTT prom inh: inconclusive; GALK inhibitor: inactive; SKOV3 invasion: inactive; NTMT1 inhibitor: inactive; TSG101-PTAP inh: inactive

What do the screens show for `CC(=O)c1ccc(N2CCN(C(=S)Nc3cc(C)ccn3)CC2)cc1`?
NTMT1 inhibitor: inconclusive; Sfp qHTS opt: 5.91µM; Bsub HM489 growth: 16.7µM; Sfp PPTase gel: 5.01µM; Sfp inh SAR2: 1.02µM; HSD17B4 inh: inconclusive; ALDH1A1 counter: 7.64µM

Results for CCN(Cc1sccc1C)c1ncnc2ccc(-c3ccc4c(c3)OCO4)cc12 ?
NTMT1 inhibitor: inconclusive; DYRK1A inh-1: 1.16µM

Results for Cc1ccc(-c2cc(C(=O)Nc3ccncc3)c3ccccc3n2)cc1C ?
NTMT1 inhibitor: inactive

Compound activity from PubChem BioAssay.
